Laboratory results: PubChem BioAssay AID2797 (The Scripps Research Institute Molecular Screening Center, 2010)
Where “and” joins values, the source holds several entries; their conditions need not be identical. Equal entries are not always repeated. The campaign covered roughly 320,000 compounds. About 820 (0.26%) were called active. The sample holds actives, similar compounds and a random draw of the others, so the mix is not that of the screen.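 How the source made its calls: active means activation above the mean activation of all tested compounds plus 3 SD, per screening run (cut at about 20% in these data); inactive means the rest.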

Target: Vasopressin V1a receptor (Homo sapiens) (UniProt P37288)
Assay: agonists of human V1a receptor, primary screen, counter-screen for OXTR agonist project, fluorescence, CHO-V1R cells (AID 2797);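 further: signal is peak over basal fluorescence ratio across a 100 second FLIPR read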
Settings: Fluo-8 calcium fluorescence, agonist mode, at 3 µM, stronger effect = higher value, 0% DMSO, 100% 3 nM vasopressin

Vasopressin V1a receptor (Homo sapiens), sequence (P37288 whole entry, looked up): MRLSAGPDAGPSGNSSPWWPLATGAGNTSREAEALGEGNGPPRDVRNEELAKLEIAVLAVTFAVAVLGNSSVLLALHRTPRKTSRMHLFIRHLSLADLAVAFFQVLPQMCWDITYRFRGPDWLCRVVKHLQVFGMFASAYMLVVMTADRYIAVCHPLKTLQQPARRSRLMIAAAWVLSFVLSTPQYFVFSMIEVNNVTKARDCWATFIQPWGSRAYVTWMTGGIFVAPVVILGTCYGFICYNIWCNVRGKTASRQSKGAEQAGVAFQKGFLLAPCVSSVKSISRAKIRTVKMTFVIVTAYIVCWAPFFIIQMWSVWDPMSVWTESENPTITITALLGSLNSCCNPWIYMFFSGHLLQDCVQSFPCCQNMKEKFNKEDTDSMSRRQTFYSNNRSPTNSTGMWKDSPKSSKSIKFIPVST

For `Cc1ccc(OCCNC(=O)CNC(=O)c2ccc(C)c(C)c2)cc1`, which activation is on record?
The activation was -0.83% (inactive).

How did the activation turn out when `COc1ccc2c(c1)C(=O)Nc1cc(Cl)ccc1N2` was run?
The activation was 3.78% (inactive).

How did the activation turn out when `Cc1onc(-c2c(Cl)cccc2Cl)c1C(=O)NNC(=O)c1c(-c2c(Cl)cccc2Cl)noc1C` was run?
Its activation is 0.81% (inactive).

With `COc1ccc(OCCNC(=O)c2cc(C3CC3)nc3c2cnn3C(C)C)cc1` as the compound, how does the activation read?
Its activation is -0.36% (inactive).

`Cc1ccc(S(=O)(=O)NCCC(=O)NNC(=O)C2COc3ccccc3O2)cc1` (stereo unspecified) was tested. Which activation did it give?
The activation was -0.1% (inactive).

For `COc1ccc(N2C(=O)c3cccc4cccc(c34)C2=O)nn1`, which activation is on record?
The activation was -0.33% (inactive).

How did the activation turn out when `Cc1cc(C)nc(NS(=O)(=O)c2ccc(N3C(=O)C4CCCCC4C3=O)cc2)n1` (stereo unspecified) was run?
Its activation is 1.65% (inactive).

With `CCC(C(=O)Nc1ccc(C(C)C)cc1)c1ccccc1` (stereo unspecified) as the compound, how does the activation read?
The activation was 40.7% (active).

How did the activation turn out when `CN(C(=O)CN(CCO)CC(=O)N(C)C(C)(C)Cc1ccccc1)C(C)(C)Cc1ccccc1` was run?
The activation was 53.5% (active).

For `O=C(Nc1ccc2c(c1)OCCO2)c1cnccn1`, which activation is on record?
Its activation is -0.23% (inactive).

How did the activation turn out when `CN1C(=O)c2cccc3c(N)ccc(c23)C1=O` was run?
Its activation is 133% (active).

Which activation does the source give for `NS(=O)(=O)c1ccc(NC(=O)COC(=O)C2(c3ccc(F)cc3)CCCC2)cc1` here?
The activation was 10.2% (inactive).

`COc1ccc(S(=O)(=O)N2CCOCC2)c(C)c1C` was tested. Which activation did it give?
Its activation is 0.14% (inactive).

For `O=C(NCCc1nnc2ccc(SCC(=O)N3CCOCC3)nn12)c1ccccc1`, which activation is on record?
Its activation is -0.68% (inactive).

How did the activation turn out when `CC(Oc1ccc2ccccc2c1)C(=O)NNC(=S)NC(=O)c1ccco1` (stereo unspecified) was run?
The activation was 23% (active).

With `CC(C)c1nc(SCC(=O)Nc2cccc(C(=O)O)c2)c2c3c(sc2n1)CCCC3` as the compound, how does the activation read?
The activation was 6.28% (inactive).

With `O=C(N1CCCC1)C12CC3CC(C1)CC(C(=O)N1CCCC1)(C3)C2` as the compound, how does the activation read?
The activation was -0.17% (inactive).

How did the activation turn out when `Cc1cccc(C(=O)OC(C)CN2CCCC2)c1` (stereo unspecified) was run?
The activation was -0.62% (inactive).

With `CC1(C)SC2C(NC(=O)COc3ccccc3)C(=O)N2C1C(=O)O` (stereo unspecified) as the compound, how does the activation read?
The activation was 0.91% (inactive) and -0.17% (inactive).

With `CC1(C)OC(=O)C(=CSc2ccc(C(C)(C)C)cc2)C(=O)O1` as the compound, how does the activation read?
Its activation is 1% (inactive).

With `CCOC(=O)N1CCN(CCC(=O)Nc2ccccc2)CC1` as the compound, how does the activation read?
The activation was 0.3% (inactive).

`COc1ccc(C2CC(c3cccs3)Nc3nnnn32)cc1` (stereo unspecified) was tested. Which activation did it give?
Its activation is 1.36% (inactive).

How did the activation turn out when `CCCCc1nc2cc(C(=O)NCCc3cnn(C)c3)ccc2o1` was run?
The activation was 1.32% (inactive).

Which activation does the source give for `O=C1C=CN2CCCC2CC1` (stereo unspecified) here?
The activation was 0.74% (inactive).

For `O=C(CC1SC(=Nc2ccccc2F)N(CCN2CCOCC2)C1=O)Nc1ccc(F)cc1F` (stereo unspecified), which activation is on record?
The activation was -0.11% (inactive).

For `NC(N)=Nc1nc2ccc(Br)cc2c(=O)[nH]1`, which activation is on record?
Its activation is 0.39% (inactive).

For `COCC1CCN(C(=O)CCc2nnc(C3(c4ccc(Cl)cc4)CCC3)o2)C1` (stereo unspecified), which activation is on record?
Its activation is -0.39% (inactive).

`Cc1cc(C)nc(SC(C)C(=O)N/N=C/c2cccs2)n1` (stereo unspecified) was tested. Which activation did it give?
The activation was 0.12% (inactive).

For `CC1(C)S[C@@H]2[C@H](N=CN3CCCCCC3)C(=O)N2[C@H]1C(=O)O`, which activation is on record?
The activation was 21.6% (active).

`C=CCSc1nc2c(c(=O)[nH]c(=O)n2C)n1Cc1ccccc1` was tested. Which activation did it give?
Its activation is 0.69% (inactive).

With `C=CCOc1cccc(C2C(C(=O)c3ccc(C)o3)=C(O)C(=O)N2c2nnc(C)s2)c1` (stereo unspecified) as the compound, how does the activation read?
The activation was 78.1% (active).

For `Cn1c2ccccc2c(=O)c2c(=O)n(Cc3ccco3)c(COc3ccccc3)nc21`, which activation is on record?
The activation was 2.23% (inactive).

With `CC(C)(C)c1ccc(/C=C/C(=O)Nc2ncccn2)cc1` as the compound, how does the activation read?
The activation was -0.18% (inactive).

With `C[C@H](NC(=O)c1nc[nH]c1C(=O)NCC(=O)OC(C)(C)C)c1ccccc1` as the compound, how does the activation read?
Its activation is -0.3% (inactive).

How did the activation turn out when `CCOc1ccc2[nH]c3nc(SCC(=O)NC4CCCC4)nnc3c2c1` was run?
The activation was 1.39% (inactive).

With `O=C(OCCN=C1NS(=O)(=O)c2ccccc21)c1cccc([N+](=O)[O-])c1` as the compound, how does the activation read?
Its activation is 3.94% (inactive).

For `C=CCN(C(=O)Nc1ccc2oc(C)nc2c1)c1ccccc1`, which activation is on record?
The activation was 0.19% (inactive).

How did the activation turn out when `CCN(CC)c1ccc2oc(=O)c(C)nc2c1` was run?
Its activation is 24.3% (active).

With `c1ccc2c(c1)OCC(CNc1ncnc3nc[nH]c13)O2` (stereo unspecified) as the compound, how does the activation read?
Its activation is 102% (active).

`COc1ccc(N(C(=O)c2ccc(C)cc2)S(=O)(=O)c2cccs2)cc1` was tested. Which activation did it give?
Its activation is 0.59% (inactive).

For `COCCCNC(=S)NCCNc1nc2cc(C)c(C)cc2cc1C#N`, which activation is on record?
The activation was -0.33% (inactive).

How did the activation turn out when `O=C(/C=C/c1ccc(OCc2c(F)cccc2Cl)cc1)N1CCOCC1` was run?
The activation was 2.69% (inactive).

Which activation does the source give for `O=C(NNC(=O)c1ccccc1[N+](=O)[O-])Nc1ccccc1C(F)(F)F` here?
Its activation is 0.06% (inactive).

Which activation does the source give for `CC1(C)S[C@@H]2[C@H](NC(=O)COc3ccccc3)C(=O)N2C1C(=O)OCc1ccccc1` (stereo partly specified) here?
Its activation is 1.45% (inactive).

For `COCCCNC(=S)NC(=O)c1ccccc1`, which activation is on record?
Its activation is 1.26% (inactive).

For `Cc1ccc(CN2CCN(c3ccccc3Cl)CC2)o1`, which activation is on record?
The activation was -0.73% (inactive).

Which activation does the source give for `O=C(c1ccc(Br)o1)N(c1ccccn1)C1CCCCC1` here?
The activation was -0.71% (inactive).

Which activation does the source give for `CCOc1ccc(NC(=O)CSc2nncn2C)cc1` here?
The activation was 0.81% (inactive).

How did the activation turn out when `CCCc1nc2c(c(=O)c3ccccc3n2C)c(=O)n1C1CCCCCC1` was run?
Its activation is 86.8% (active).

`CCOc1ccc(C(=O)Nc2ccc(S(=O)(=O)NCC3CCCO3)cc2)cc1OCC` (stereo unspecified) was tested. Which activation did it give?
Its activation is 1.35% (inactive).

`NC(=O)c1cc2ccccc2o/c1=N/NC(=O)c1cccc(F)c1` was tested. Which activation did it give?
Its activation is 1.54% (inactive).

With `Cc1ccc(S(=O)(=O)NC2CCCCCC2)cc1C(N)=O` as the compound, how does the activation read?
Its activation is 3.64% (inactive).

Which activation does the source give for `NC(=O)c1cc(-c2cccnc2)nc2ccc(Br)cc12` here?
Its activation is -0.49% (inactive).

How did the activation turn out when `Cc1cccc(NC(=S)NCCc2ccc(Cl)cc2)c1C` was run?
Its activation is 0.32% (inactive).

How did the activation turn out when `Cc1cc(C)c(/C=C2\C(=O)Nc3ccccc32)[nH]1` was run?
The activation was 23.6% (active).

Which activation does the source give for `Fc1cccc(Cl)c1COc1ccc(-c2nnco2)cc1` here?
The activation was 25.1% (active).

With `CN(C)/C=C1/Nc2ccccc2C1=O` as the compound, how does the activation read?
The activation was 1.1% (inactive).

`O=C(NC(=S)Nc1ccccc1N1CCCCC1)c1ccc(F)cc1` was tested. Which activation did it give?
Its activation is -0.81% (inactive).

`O=C(O)c1ccc2c3c(cccc13)C(=O)N(OS(=O)(=O)c1ccccc1)C2=O` was tested. Which activation did it give?
Its activation is 0.24% (inactive).

For `S=C(NCC1COc2ccccc2O1)Nc1ccc(Br)cc1` (stereo unspecified), which activation is on record?
The activation was 5.7% (inactive).

With `Brc1ccc(C2=CC(c3ccco3)n3ncnc3N2)cc1` (stereo unspecified) as the compound, how does the activation read?
The activation was 9.25% (inactive).
